# ELG1 repair inh: ELG1-dependent DNA repair inhibition; AID 504467; Potency, µM (top dose mostly 46.1 µM), inactives show at the top dose activity change, negative = inhibition, most hits filed as inhibitors; HEK293T ELG1-luciferase reporter, luminescence, 16 h; DNA damage induced by 5-fluorouridine; hit rate 2.3% among 330,000; further: on the % scale 0 is the no-effect control and ±100 the full control effect; nearly all actives have a fitted effect of over 55% in size
#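 Cells (2,000 per well) received 5-fluorouridine plus test compound or DMSO and were incubated 16 hr at 37 °C, 5% CO2. Luciferase activity was read by luminescence 30 min after ONE-Glo addition; signal suppression marked inhibition of damage-induced ELG1 function.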
# SMN2 splice up: increases expression of the SMN2 splice variant. HEK293 SMN2-luciferase splicing reporter, luminescence, 30-36 h. Potency, µM (titrated, usually from 46.1 µM), without a hit: at the highest dose activity change, positive = activation, usual class: activators. hit rate 2.8% among 210,000. AID 1458; further: % of control where 0% means no effect; nearly all actives have a fitted effect of over 55% in size
#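 HEK293 cells carry an SMN2 […]–luciferase reporter in which exon 7 inclusion puts luciferase in frame. Cells were plated 10-12 h before compound addition, then incubated 30-36 h at 37C. ONE-Glo luminescence was read; sodium butyrate at 4.5 mM final served as control.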
# ELG1 genotox: induces genotoxicity in HEK293T cells with luciferase-tagged ELG1. HEK293T ELG1-luciferase reporter, luminescence, 16 h. Potency, µM (highest dose often 46 µM), inactives show top-dose activity change, positive = activation, hits mostly activators. hit rate 1.3% among 330,000; further: % of control where 0% means no effect; nearly all actives have a fitted effect of over 60% in size
#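 16 hr compound incubation (37 °C, 5% CO2) of HEK293T cells carrying luciferase-tagged ELG1; luciferase then measured by ONE-Glo luminescence after 30 min at RT.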
# Rab9 promoter act: activators of Rab9 promoter. Huh7 Rab9 promoter-luciferase reporter, luminescence, 24 h. Potency, µM (series often up to 9.22 µM), inactives show at the highest dose activation, negative = inhibition, usual class: activators. hit rate 2.8% among 320,000. AID 485297; further: % of control where 0% means no effect; nearly all actives have a fitted effect of over 60% in size
#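 Luminescence from Amplite-detected luciferase (10 minutes, ambient) reports Rab9 promoter activation. Before that, stable Rab9-luciferase Huh7 cells (1500/well, reduced-serum OP-MEM I plus 10% FBS) were exposed to compound for 24 hours at 37C.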
# NPC1 promoter act: activates the NPC1 promoter. Huh7 NPC1 promoter luciferase reporter, 24 h. Potency, µM (series often up to 9.22 µM), without a hit: at the top dose activation, most hits filed as activators. hit rate 2.4% among 320,000; further: % of control where 0% means no effect; nearly all actives have a fitted effect of over 60% in size
#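 In 1536-well qHTS, Huh7 cells harboring an NPC1 promoter–luciferase construct received compound for 24 h; activation was quantified by luminescence following luciferase reagent addition.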
# FLuc counter: inhibits or activates purified firefly luciferase, miR-21 counter-screen | purified FLuc, Km substrates, luminescence inhibition | hit rate 6.9% among 360,000 | P08659 | Potency, µM (titrated, usually from 57.5 µM), without a hit: top-dose activity change, negative = inhibition, actives largely listed as inhibitors;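 further: plate controls were vehicle for no effect and reference inhibitor for full effect; nearly all actives have a fitted effect of over 55% in size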
# Target sequence (P08659 whole entry, looked up): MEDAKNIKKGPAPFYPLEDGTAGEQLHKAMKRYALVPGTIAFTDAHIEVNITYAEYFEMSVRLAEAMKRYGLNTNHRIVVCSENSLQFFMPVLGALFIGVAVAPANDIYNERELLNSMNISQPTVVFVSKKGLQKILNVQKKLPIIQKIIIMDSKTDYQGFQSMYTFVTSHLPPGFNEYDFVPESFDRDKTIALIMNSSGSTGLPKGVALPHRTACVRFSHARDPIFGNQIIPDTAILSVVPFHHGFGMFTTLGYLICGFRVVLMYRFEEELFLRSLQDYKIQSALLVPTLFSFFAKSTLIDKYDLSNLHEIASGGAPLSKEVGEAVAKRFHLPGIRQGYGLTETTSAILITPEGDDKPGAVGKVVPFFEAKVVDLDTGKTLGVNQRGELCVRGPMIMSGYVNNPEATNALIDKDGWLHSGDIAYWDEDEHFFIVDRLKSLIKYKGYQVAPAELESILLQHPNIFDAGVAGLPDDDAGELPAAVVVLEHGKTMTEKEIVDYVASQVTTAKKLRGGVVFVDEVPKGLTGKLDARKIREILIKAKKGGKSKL
#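 Purified P. pyralis luciferase (10nM final) with 10uM D-luciferin and 10uM ATP (Km levels) in 50mM Tris acetate pH 7.5, 10mM Mg acetate, 0.01% Tween-20, 0.05% BSA; qHTS 6-point titration, ~60 µM downward; luminescence read.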
# An asterisk follows results filed as active; ? = inconclusive; · = not tested or not shown; [ ] = remark or other dose. An excerpt weighted towards active compounds, which were near 9.2% of everything screened. The call rests on the fitted dose curve; in most records, active means well fitted curve in the direction sought with a large enough effect; inconclusive means small, poorly fitted or top-dose-only effect, or another doubt; inactive means no such curve, though single readings can be large; an effect the other way counts as inactive or inconclusive. Potency means the concentration at half of the fitted maximal effect.
SMILES,ELG1 repair inh,SMN2 splice up,ELG1 genotox,Rab9 promoter act,NPC1 promoter act,FLuc counter
Cc1ccc(SCC(=O)N2CCOCC2)cc1,?,11µM*,?,?,26%,?
Cc1cccn2c(=O)c3cc(C(=O)NCCc4ccc(S(N)(=O)=O)cc4)n(C)c3nc12,·,·,·,·,·,-8%
COc1ccc(C(=O)Nc2ccc3c(c2)nc(CCNC(=O)c2ccco2)n3C)cc1,?,·,4%,30%,4%,15µM*
c1ccc(-c2cc3ncccc3cn2)cc1,?,·,?,-4%,?,?
N/C(=N\OCC(=O)Nc1ccccc1)c1nonc1N,?,23%,4%,-6%,-5%,-13%
O=C(Nc1ccc2oc(-c3ccncc3)nc2c1)c1ccccc1F,26%,-38%,3%,23%,28%,?
CCCCOc1ccc(-c2csc(N)n2)cc1[N+](=O)[O-],?,13µM*,?,2.8µM*,2.5µM*,3.8µM*
N#CC1=C(N)N(c2ccc(F)cc2)C2=C(C1c1ccc(O)cc1)S(=O)(=O)CC2 (stereo not drawn),7%,-31%,1%,1%,0%,21µM*
CCc1nnc(NS(=O)(=O)c2ccc(N=Cc3c(C)[nH]n(-c4ccc(C)c(C)c4)c3=O)cc2)s1,?,?,7%,-2%,-1%,15µM*
COc1ccc(-c2noc(-c3ccccc3C(=O)NCC3CCCO3)n2)cc1 (stereo not drawn),?,·,-9%,-1%,1%,9.5µM*
CCCCn1c(N)c(N(Cc2ccccc2OC)C(=O)c2ccc([N+](=O)[O-])s2)c(=O)[nH]c1=O,0%,·,-16%,9%,0%,1%
Cc1nc(N)sc1-c1csc(Nc2ccccn2)n1,?,8.9µM*,?,1.6µM*,2.2µM*,6.7µM*
CCC(=O)N(C1=C(NC(C)C)C(=O)c2ccccc2C1=O)C(C)C,?,·,-9%,-5%,1%,-3%
Cc1ccc(C(=O)NC(=S)Nc2ccc(N3CCOCC3)cc2)c(C)c1,-21%,125%,7%,-9%,-3%,-15%
CC1Cc2cc(/C(O)=C3/C(=O)C(=O)N(CCN4CCOCC4)C3c3cccc(O)c3)ccc2O1 (stereo not drawn),?,6%,25%,0%,-2%,21µM*
Cn1cc(C(=O)c2ccc(Cl)cc2Cl)cc1C(=O)N/N=C(\N)COc1ccccc1,-28%,-7%,-12%,2%,-5%,0%[2.3 µM]
CCOc1ccc(-c2nnc(SCC(=O)N3CCCC3)o2)cc1,?,·,?,?,?,21µM*
CCCCCCCCC1OC1CCCCCCCC(=O)O (stereo not drawn),·,12%,·,·,·,·
O=C(CNc1ccc2c(c1)OCO2)N/N=C\c1ccccc1Cl,-1%,1%,0%,-5%,0%,?
O=S(=O)(Nc1nc2ccccc2nc1NCc1ccco1)c1ccc(F)cc1,15µM*,·,-9%,-2%,-1%,2%
COc1ccccc1NC(=O)c1ccc2c(=O)n3c(nc2c1)CCC3,?,·,-1%,8%,21%,-22%
COc1cc(/C=N/N2C(=O)c3ccccc3C2=O)ccc1O,4%,15%,0%,-2%,-1%,12µM*
Cc1csc(=O)n1CC(=O)OCc1cccc2ccccc12,?,-1%,?,25%,18%,15µM*
CN(c1ccccc1C(=O)Nc1ccc2c(c1)OCCO2)S(C)(=O)=O,4%,-9%,1%,10%,-1%,2%
O=C(O)Cc1sc(-c2ccc(Cl)cc2)nc1-c1ccccc1,6%,21%,1%,-1%,4%,17µM*
SMILES,ELG1 repair inh,SMN2 splice up,ELG1 genotox,Rab9 promoter act,NPC1 promoter act,FLuc counter
CCc1cccc(C)c1NC(=O)c1cc2ccccc2o1,·,-29%,·,·,·,-5%
CCOC(=O)c1cc2c(s1)-c1ccccc1CC2,?,20%,15%,17%,18%,11µM*
Cc1ccc(CCNC(=O)c2cc3sccc3n2Cc2ccc(F)cc2)cc1,·,-7%,·,·,·,0%
COc1ccccc1CCNC(=O)C(=O)NCC(c1ccco1)S(=O)(=O)c1ccccc1 (stereo not drawn),·,·,·,·,·,-9%
O=C(Nc1ccc2oc(-c3ccncc3)nc2c1)c1ccccc1,-4%,-16%,2%,-2%,-4%,0%
COC(c1ccccc1)c1nnc(CCC(=O)N2CCCCCCC2)o1 (stereo not drawn),8%,·,1%,-2%,-4%,-4%
O=C(NCc1ccccc1)c1cccc(COc2ccc3c(c2)CCC3)c1,?,1.3µM*,0.65µM*,0.35µM*,0.35µM*,1.3µM*
Cc1[nH]n(-c2ccc([N+](=O)[O-])cc2)c(=O)c1C=NCC1CCCO1 (stereo not drawn),?,29%,?,?,23%,?
O=C(CSc1ncnc2scc(-c3ccccc3)c12)Nc1ccc(C(=O)O)cc1,24%,·,5%,9%,-40%,21µM*
Cc1cccc(-n2c(SCC(=O)N3CC(=O)Nc4ccccc43)nc3ccccc3c2=O)c1C,21µM*,-19%,-10%,-1%,-4%,-2%
COc1ccccc1N(C(=O)c1ccco1)C(C(=O)NC1CCCC1)c1ccncc1 (stereo not drawn),-6%,·,-6%,-5%,-8%,1%
Cc1ccc(C(=O)Nn2c(O)c(C=C3N=c4ccccc4=N3)sc2=S)cc1,26%,29%,5%,6%,0%,?
COC(C(=O)Nc1ccccc1C(=O)N1CCOCC1)c1ccccc1 (stereo not drawn),-4%,·,3%,-1%,-4%,12%
CCOc1cc(C(=O)Nc2cc(C)ccn2)cc(OCC)c1OCC,?,-6%,-16%,1%,0%,4%
Cc1cc(NCCCn2ccnc2)n2nc(-c3ccc(F)cc3)cc2n1,?,26%,5%,8%,18%,9.5µM*
Cc1ccccc1NC(=S)c1nc2ccccc2[nH]1,?,29%,7%,27%,25%,11µM*
CCOc1ccc(C(=O)NCC(c2ccco2)S(=O)(=O)c2ccc(C)cc2)cc1 (stereo not drawn),·,·,·,·,·,-10%
Clc1ccc(-c2cn3c(n2)CCC3)cc1,?,18%,4.1µM*,?,2.2µM*,12µM*
CC1CCCCN1C(=O)CSc1nnc(-c2ccccc2O)o1 (stereo not drawn),?,·,5.2µM*,3.5µM*,2.8µM*,21µM*
Cc1cc(C)c(NC(=O)CN2C(=O)c3cccnc3Oc3ccc(C)cc32)c(C)c1,·,·,·,·,·,2%
CNc1sc(C(=O)c2cccs2)c(N)c1-c1nc2ccccc2s1,?,5µM*,?,2.8µM*,4µM*,2.7µM*
COc1ccc(Br)cc1Cn1nnc(C(=O)Nc2cccc(SC)c2)c1N,·,-19%,·,·,·,-1%
O=C(O)c1ccc(CSc2nc3ccc(NC(=O)c4ccccc4C(=O)O)cc3s2)cc1,5%,19%,-1%,-5%,-5%,17µM*
C[C@]12CC[C@H]3c4ccc(O)cc4CC[C@@H]3[C@H]1CC[C@@H]2OC(=O)CCC1CCCC1,·,-6%[9.22 µM],·,·,·,·
